This is a sample that favours compounds with a hit; in the whole collection about 0.3% have one here.
NPYLR7 agonist = agonists of mosquito NPYLR7 receptor, primary screen, cell-based, Aedes aegypti, calcium fluorescence, mosquito biting behavior; activation, % at 10 µM; Aedes aegypti neuropeptide Y-like receptor 7 (NPYLR7); HEK293T NPYLR7/Galpha15, GCaMP6s calcium fluorescence; AID 1259423, 2018; 0.15% of 270,000 active; in the data active means activation above about 40%
hcGAS inh = Primary biochemical luminescence assay for human cyclic GMP-AMP synthase inhibitors. inhibition, % at 12.5 µM. recombinant h-cGAS, ATP depletion, Kinase-Glo luminescence. AID 1259398, 2018. 0.081% of 290,000 active
mcGAS lum = cyclic GMP-AMP synthase inhibitors, mouse, primary biochemical chemiluminescence; AID 1259399, 2018; recombinant cGAS, Kinase-Glo ATP depletion luminescence; 0.15% of 160,000 active; inhibition, % at 12.5 µM
Of the large screens only hits and unclear results are named; the others gave an inactive call. Unless noted, no stated cut-off is given here; in the data, active means inhibition above about 40%; inactive means the rest.

Cc1cc(CC(C)NC2CSCCSC2)n[nH]1 (stereo unspecified)	none (no result: NPYLR7 agonist)
Fc1cccc(C2NCc3ccccc3-n3cccc32)c1F (stereo unspecified)	none (no result: mcGAS lum)
CCC(=O)N(Cc1ccco1)Cc1cc(NC(=O)CC(C)(C)C)ccc1N(C)C1CCN(C)CC1	none
N#CC1C(=N)Oc2c(c(=O)oc3ccccc23)C1c1cccc(F)c1 (stereo unspecified)	none
Oc1c(Cl)c(Cl)c(Cl)c(Cl)c1Cl	hcGAS inh 70 (no result: mcGAS lum)
CC(C)N(C(C)C)C(C(=O)NC1CN2CCC1CC2)c1ccccc1 (stereo unspecified)	none
O=[N+]([O-])c1c(Cl)ccc2c1no[n+]2[O-]	hcGAS inh 61, mcGAS lum 93
N#CC(C#N)=Cc1ccc(-c2ccccc2)cc1	mcGAS lum 49
COC(=O)[C@]12CCC(C)(C)C[C@H]1[C@H]1C(=O)C=C3[C@@]4(C)C=C(C#N)C(=O)C(C)(C)[C@@H]4CC[C@@]3(C)[C@]1(C)CC2	mcGAS lum 52
COc1ccc2c(c1)c(C(=O)Nc1nn[nH]n1)c(C)n2C1CCCC1	none
N#CC(C#N)=Cc1ccc(O)cc1	none (no result: mcGAS lum)
CC(C)(C#N)P(=S)(c1ccccc1)c1ccccc1	none (no result: mcGAS lum)
O=c1c(O)c(-c2ccc(O)c(O)c2)oc2c(O)c(O)cc(O)c12	hcGAS inh 47 (no result: mcGAS lum)
CCN(CC)P1(=S)c2c(c3ccccc3n2C)C=NN1c1ccccc1 (stereo unspecified)	none (no result: mcGAS lum)
O=[N+]([O-])c1cc(C(F)(F)F)cc2c1no[n+]2[O-]	none (no result: mcGAS lum)
CCn1nc(-c2cccs2)nc2c(=O)n(C)c(=O)nc1-2	mcGAS lum 59
O=C(O)c1ccccc1-c1c2cc(Br)c(=O)cc-2oc2[c]([Hg])c(O)c(Br)cc12	NPYLR7 agonist 60 (no result: mcGAS lum)
COc1ccc(OC)c(NC(=O)N2CCN(CCOC(c3ccccc3)c3ccccc3)CC2)c1	none
Cc1cccc(N2C(=O)NC(=O)/C(=C/c3cn(C)c4ccccc34)C2=O)c1	NPYLR7 agonist 53
Cc1ccc(CN2CCCC(C(=O)c3cccc(OC(C)C)c3)C2)o1 (stereo unspecified)	none
CN(C)C(=Nc1ccc(I)cc1)P(=O)(N(C)C)N(C)C	none (no result: mcGAS lum)
NC(=O)c1ccsc1NC(=O)CN1CC=C(c2ccc(O)cc2)CC1	none
Cc1ccc(N2C(=O)NC(=O)/C(=C/c3cn(C)c4ccccc34)C2=O)cc1	none
Cc1cc(C(=O)OCC(=O)NC(=O)NC(C)C)c(C)n1C1CC1	none (no result: mcGAS lum)
COCCC1CN(Cc2c[nH]c3ccc(C)cc23)CCO1 (stereo unspecified)	none (no result: mcGAS lum)
Clc1ccc(C2CC(c3cccnc3)=Nc3ncnn32)cc1 (stereo unspecified)	none (no result: mcGAS lum)
O=C1OC2(c3cc(Br)c(O)cc3Oc3c2cc(Br)c(O)[c]3[Hg])c2ccccc21 (stereo unspecified)	NPYLR7 agonist 98
CC1=NCCc2c1[nH]c1cc(O)ccc21	NPYLR7 agonist 65
N#CC1C(=N)Oc2c(c(=O)oc3ccccc23)C1c1ccc([N+](=O)[O-])o1 (stereo unspecified)	mcGAS lum 59
O=C1NC(=S)NC(=O)C1=Cc1cccc2ccccc12	none
Cc1ccoc1C(=O)N1[C@H]2CCNC[C@@H]1CC2	none (no result: mcGAS lum)
COc1ccc2c3c([nH]c2c1)C(C)=NCC3	none
COC(c1ccccc1)C(C)NCCO (stereo unspecified)	none (no result: mcGAS lum)

Bioassay records from PubChem BioAssay.
